Measurements reported in PubChem BioAssay (NCATS).
Records with an inconclusive call do not appear. Values without a mark were called inactive. Calls come from the whole dose curve; as a rule, active = well fitted inhibition curve with a large enough effect; inconclusive = small, poorly fitted or top-dose-only effect; inactive = flat fitted curve, though single readings scatter.

target: Calcium and integrin-binding protein 1 (Homo sapiens) (UniProt Q99828); assay: Primary qHTS for Identification of Calcium Integrin Binding Protein 1 (CIB1) Competitor (AID 1508620); details: CIB1-GST / FITC-alphaIIb peptide fluorescence polarization; series mostly up to 114 µM; activity change, negative = inhibition: at the top concentration; note: top concentration of the series differs between compounds
Procedure, shortened: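 Fluorescence polarization competition: GST-tagged CIB1 (1 uM final) preincubated with compound 15 min at room temperature, then FITC-labelled alphaIIb peptide (100 nM final) added. After 15 min at room temperature, polarization read at Ex 480/Em 540.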
% is set by controls: 0 for no effect and ±100 for the full control effect.

Sequence of Calcium and integrin-binding protein 1 (Homo sapiens) (Q99828 whole entry, looked up): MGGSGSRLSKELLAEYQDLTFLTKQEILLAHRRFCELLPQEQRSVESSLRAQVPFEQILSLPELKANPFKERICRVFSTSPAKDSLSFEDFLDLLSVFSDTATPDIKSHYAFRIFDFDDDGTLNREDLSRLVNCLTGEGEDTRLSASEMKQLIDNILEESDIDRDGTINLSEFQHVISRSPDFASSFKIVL

Compound	activity change, negative = inhibition [%]
COc1cc(NC(=O)C(OC(=O)CNC(=O)c2ccccc2)c2ccccc2)c(OC)cc1Cl (stereo not given)	1.25
COc1ccc(C(=O)OCC#CCSc2nnc(-c3cccc4ccccc34)o2)cc1	-0.271
CC(C)(C)OC(=O)N1CCN(c2ccc(NCc3ncc(-c4ccc(C#N)cc4)s3)cc2)CC1	0.126
COc1ccc(C2=Nn3c(nnc3-c3ccccc3O)SC2)cc1	-0.42
Cc1cc2c(s1)c1c(n2C)C(=O)N(Cc2ccccc2F)C1	-7.44
Cc1cc(C)nc(NC(=S)N2CCN(S(=O)(=O)c3cccc(C(F)(F)F)c3)CC2)c1	1.65
Cc1ccnc(NCc2ccc(O)c3ncccc23)c1	11.8
O=C(CNC(=O)c1ccccc1)OC(C(=O)Nc1cc([N+](=O)[O-])ccc1F)c1ccccc1 (stereo not given)	-9.3
Cc1nc(C)c(-c2ccc3ncnc(N(C)Cc4sccc4C)c3c2)s1	-3.39
Cc1ccc(OCCn2c(CCNC(=O)OC(C)(C)C)nc3ccccc32)cc1	1.28
O=C1Nc2ccccc2/C1=C\c1ccc(O)c(F)c1	-6.92
C=Cc1cc(F)c(S(=O)(=O)N2CCN(S(=O)(=O)c3ccc4c(c3)OCCO4)CC2)cc1F	7.85
Cc1ccc2nc3sc(C(=O)NCCCN(C)C)cc3cc2c1	4.79
O=S(=O)(c1ccc2c(c1)OCCO2)N1CCN(S(=O)(=O)c2c(F)cccc2F)CC1	-4.79
CCOC(=O)C1CCN(C(=O)C(C)(C)NC(=O)Nc2ccc3sccc3c2)CC1	-9.54
COc1cc(Cn2ncc3c4sc(C)cc4n(C)c3c2=O)cc(OC)c1	5.15
CC(=O)Nc1cccc(OCc2cccc(C3Nc4ccccc4C(=O)N3Cc3ccco3)c2)c1 (stereo not given)	-2.25
CC(C)(C)CNc1ncnc2ccc(-c3ccc(C(=O)O)o3)cc12	-12.2
C#CCCC(=O)Nc1sc2c(c1-c1nc3ccccc3s1)CCNC2	7.8
Cc1csc(CNc2ncnc3ccc(-c4cccc(Cl)c4)cc23)c1	1.23

Compound	activity change, negative = inhibition [%]
COc1ccc(C2Nc3ccccc3C(=O)N2Cc2ccco2)cc1 (stereo not given)	-5.79
CC(=O)c1ccccc1-c1ncc(C)c(NCc2ccc(-c3cccnc3)cc2)n1	4.45
O=C1CCc2cc(S(=O)(=O)Nc3ccc(-c4ccccc4)cc3)ccc2N1	6.15
Cc1cccc(CNc2ccnc(-c3cccc(C(F)(F)F)c3)n2)c1	-0.588
Cc1cc(N[S+](=O)([O-])c2ccc(NC(=O)Cc3ccc(F)c(C(F)(F)F)c3)cc2)no1	-10.4
O=C(NC1CCCc2c1cnn2-c1ccc(F)cc1F)C1CC1 (stereo not given)	0.633
O=C1c2ccccc2C(=O)N1c1cncc2ccccc12	5.67
Cc1cc(NS(=O)(=O)c2ccc(NC(=O)Cc3ccc(Cl)c(C(F)(F)F)c3)cc2)no1	-11.6
Fc1ccc(-c2ccc(CNc3nc(-c4ccccc4C(F)(F)F)nc4ccccc34)cc2)cc1C(F)(F)F	-8.26
COc1ccc(C2Nc3ccccc3C(=O)N2Cc2ccccc2)cc1COc1ccc(Cl)cc1 (stereo not given)	0.365
Cc1ccc(NS(=O)(=O)c2ccc3c(c2)N(C)CCO3)cc1C	-2.24
Cc1cc2c(s1)c1cnn(Cc3c(Cl)ccc(C)c3F)c(=O)c1n2C	-13.7
Cc1ccnc(NC(=S)N2CC3CN(c4ncc(C(F)(F)F)cc4Cl)CC3C2)c1 (stereo not given)	-0.566
Cc1ccc2c(c1)/C(=C\c1cc(Cl)c(O)c(Cl)c1)C(=O)N2	-13.1
CC(C)Oc1ccc(-c2ccc(=O)n(CC(=O)NCCc3ccccc3)n2)cc1	-5.21
O=C(O)c1ccc2c(c1)C(=O)N([C@H](Cc1ccc(O)c(O)c1)C(=O)O)C2=O	-3.04
CC1(C)CCC(C)(C)c2cc([S+](=O)([O-])N3CCN([S+](=O)([O-])c4c(F)cccc4F)CC3)ccc21	-1.81
CN(C)c1cccc(-c2nc(N3CCC(C(N)=O)CC3)ncc2F)c1	2.2
CCCCN(C)C(=O)Cn1nc(-c2cncnc2)ccc1=O	-0.916
Cc1nc(NCc2ccc(-c3ccnc(C(F)(F)F)c3)cc2)c2ccccc2n1	23.5
